# Bioassay records from PubChem BioAssay.
# This is a sample that favours compounds with a hit; in the whole collection about 22% have one here.
# CYP2C9 act: activators of human CYP2C9 | activation factor at 5 µM | 96,000 compounds, 1.4% hits | recombinant CYP2C9, luciferin-H conversion, luminescence; hits give high values; factor 1 = untreated enzyme, 0 = blocked | P11712;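 active means activation factor of 2 or more for CYP2C9 at a 5 µM dose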;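 further: 0 = sulfaphenazole-blocked wells and 1 = vehicle-only wells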
# Target sequence (P11712 whole entry, looked up): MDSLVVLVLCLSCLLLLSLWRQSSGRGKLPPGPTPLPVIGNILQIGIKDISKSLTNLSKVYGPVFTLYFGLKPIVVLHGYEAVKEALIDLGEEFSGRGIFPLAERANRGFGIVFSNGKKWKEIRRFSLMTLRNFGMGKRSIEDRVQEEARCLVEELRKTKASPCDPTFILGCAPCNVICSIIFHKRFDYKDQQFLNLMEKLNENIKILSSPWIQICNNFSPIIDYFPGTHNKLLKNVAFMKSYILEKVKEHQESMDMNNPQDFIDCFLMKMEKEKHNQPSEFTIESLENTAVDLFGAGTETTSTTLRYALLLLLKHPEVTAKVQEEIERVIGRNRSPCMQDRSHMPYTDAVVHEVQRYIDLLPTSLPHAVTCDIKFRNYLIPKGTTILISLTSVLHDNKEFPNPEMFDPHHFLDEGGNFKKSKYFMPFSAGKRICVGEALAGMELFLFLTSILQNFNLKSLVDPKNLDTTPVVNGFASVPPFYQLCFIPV
# CYP2C9 inh: inhibitors of human CYP2C9 | P11712 | CYP2C9 Supersomes, luciferin-H conversion, luminescence | inhibition, % at 5 µM | 96,000 compounds, 20% hits;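 active means blocking of liver enzyme CYP2C9 beyond about 50% at 5 µM, limit read from the data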
# Measles CPE: protection of cells from measles virus; Measles virus-infected cells, CPE protection, absorbance; protection (pct of control), % at 4 µM; 140,000 compounds, 1.5% hits; AID 841; in the data active means protection mostly above about 24%, no sharp cut-off; inactive means mostly below about 26%
# CYP2C19 inh: inhibitors of human CYP2C19; inhibition, % at 5 µM; 96,000 compounds, 21% hits; CYP2C19 Supersomes, luciferin-H EGE luminescence, 30 min; P33261;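 active means CYP2C19 inhibition above a set limit at 5 µM in the primary screen, cut at about 50% in these data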;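 further: plate controls were negative control wells for no effect and 2.5 mM tranylcypromine positive control for full effect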
# CYP2C19 act: activators of human cytochrome P450 2C19. AID 1025. activation factor at 5 µM. recombinant CYP2C19, luciferin-H EGE luminescence; hits give high values; 0 = fully inhibited enzyme, 1 = untreated enzyme. 96,000 tested, under 10 active. P33261;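 active means activation factor of at least 2 at 5 µM in the primary screen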;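 further: 0 = wells with 2.5 mM tranylcypromine and 1 = vehicle-only wells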
# The depositor's hits bear a star; . = no result given.
SMILES,CYP2C9 act,CYP2C9 inh,Measles CPE,CYP2C19 inh,CYP2C19 act
Cc1oc(-c2ccccc2F)nc1CS(=O)CC(=O)NCc1ccc2c(c1)OCO2 (configuration not stated),0.5,53.2*,13.9,61.7*,0.4
O=C(Cc1ccc(Br)cc1)N1CCCCCC1,0.9,10.0,8.3,52.6*,0.5
COc1cc(NC(=O)c2cc3sccc3n2C)cc(OC)c1,0.2,79.9*,12.4,86.0*,0.1
COc1cccc(NC(=O)Cc2nnc(SCC(=O)NC(C)c3ccccc3)n2C)c1 (configuration not stated),1,1.9,5.4,2.2,1
O=C(O)c1ccoc1CN1CCCCC1,.,.,6.9,.,.
O=S(=O)(Nc1nc2ccccc2nc1N1CCc2ccccc2C1)c1ccc(Cl)cc1,.,.,10.2,.,.
COc1ccccc1OCc1nnc(SCC(=O)N2CCCCC2)n1-c1ccccc1,0.9,6.8,28.3,70.9*,0.3
O=C(NCCC1=CCCCC1)c1ccc2c(=O)n3c(nc2c1)CCCCC3,0.1,94.2*,30.6,74.9*,0.3
COc1ccccc1NC(=O)CC1C(=O)NCCN1C(=O)Nc1ccccc1 (configuration not stated),0.9,11.4,13.7,6.2,0.9
CCC(CC)C(=O)NCCc1ccc(OC)cc1,0.4,58.8*,17.3,77.1*,0.2
O=C(CCc1nc(-c2ccccc2F)no1)Nc1ccc(Oc2ccccc2)cc1,0.8,22.5,3.4,8.0,0.9
CC(=O)N1CCN(CC(=O)Nc2c(Cl)cc(Cl)cc2Cl)CC1,0.8,17.4,9.1,9.1,0.9
CCOC(=O)Cc1csc(NC(=O)CSc2nnc(C)n2C)n1,1,0.4,5.2,-4.7,1
CCCCOc1ccc(C(=O)Oc2ccc(C)nc2)cc1,0.5,54.9*,25.2,20.1,0.8
O=C(NCCc1ccc(Cl)cc1)C1CCC(=O)N1Cc1ccc(F)cc1 (configuration not stated),0.3,66.1*,19.1,72.7*,0.3
CCc1ccc(OCc2nc(-c3ccccn3)no2)c(Br)c1,0.3,73.9*,1.1,94.8*,0.1
O=S(=O)(Nc1nc2ccccc2nc1N1CCN(c2ccccn2)CC1)c1ccc(Cl)cc1,0,100.0*,5.8,34.1,0.7
Cc1ccc(C(=O)Nc2ccc(Br)cc2)cc1S(=O)(=O)Nc1ccccn1,.,.,4.0,.,.
Cc1c(C(=O)Nc2ccncc2)oc2ccccc12,0.5,53.0*,14.1,97.9*,0
C=CCOC(=O)C1=C(C)NC(SCC(N)=O)=C(C#N)C1c1cccs1 (configuration not stated),.,.,5.2,.,.
O=[N+]([O-])c1cccc(/C([O-])=C(/C(=S)Nc2cccc3ccccc23)[n+]2ccccc2)c1,.,.,4.7,.,.
CCOC(=O)N1CCC(NC(=O)Cn2nc(Cc3ccncc3)c3ccccc3c2=O)CC1,0.2,77.3*,30.2,55.0*,0.4
C/C(=N\NC(=S)NC1CCCCC1)c1ccccc1,.,.,1.9,.,.
O=C(Nc1ncnc2c1ncn2C1OC(COC(=O)c2ccccc2)C(F)C1O)c1ccccc1 (configuration not stated),0.1,86.5*,13.0,79.6*,0.2
Cc1cccc(-c2nnc(SCC#N)n2Cc2ccccc2)c1,0.5,51.4*,7.7,77.1*,0.2
SMILES,CYP2C9 act,CYP2C9 inh,Measles CPE,CYP2C19 inh,CYP2C19 act
Cc1ccc(C)c(S(=O)(=O)N2CCN(CC(=O)NC(=O)NCc3ccccc3)CC2)c1,2.2*,-123.1,10.6,21.2,0.8
Cc1cc(NC(=O)CN2C(=O)S/C(=C\c3ccccc3)C2=O)no1,.,.,30.7*,.,.
COc1cc(-c2nc3ccccc3c(=O)n2N)cc(OC)c1OC,.,.,20.3,.,.
CSc1cc(-c2ccc(Cl)cc2)c(C(=O)N2CCCC2)s1,0.8,16.3,8.9,9.6,0.9
CSc1nc(-c2ccco2)nn1S(=O)(=O)c1ccccc1,2.1*,-114.9,7.9,83.2*,0.2
CC1=CC(C)(C)N2C(=O)C3(SCC(=O)N3c3ccc(O)cc3)c3cc(C)cc1c32 (configuration not stated),0,97.2*,4.8,87.2*,0.1
CCc1ccc(OCC(=O)N2CCN=C2c2ccccc2)cc1,0.6,36.8,6.5,33.3,0.7
Cc1nnc(SCC(=O)N2c3ccccc3CC2C)s1 (configuration not stated),0.9,14.5,31.0,69.4*,0.3
N#C/C=C(/N)N1CCN(c2ccc(Cl)c(Cl)c2)CC1,0.7,28.2,3.1,32.9,0.7
Cc1c(NC(=O)c2ccc(F)cc2)c(=O)n(-c2ccccc2)n1C,1.2,-15.3,3.3,-18.2,1.2
CCOc1ccc(-n2c(COc3ccc(C)cc3)nnc2SCC(N)=O)cc1,0.6,38.3,8.2,91.2*,0.1
CCOc1ccc(N(CC(=O)Nc2ccccc2C)S(=O)(=O)c2c(C)noc2C)cc1,0.5,48.3,12.0,86.7*,0.1
COc1cccc(C2=NOC(C(=O)Nc3cc(OC)c(OC)c(OC)c3)C2)c1 (configuration not stated),1.1,-7.5,4.4,19.7,0.8
CCOC(=O)c1[nH]c(C)c(C(=O)Nc2cc(OC)ccc2OC)c1C,2*,-96.2,14.2,25.3,0.7
Cc1cccc(OCc2nc(C#N)c(NCCN(C)C)o2)c1,1,-2.0,10.2,7.8,0.9
CCN(CC)S(=O)(=O)c1cccc(C(=O)OCc2cc(=O)n3nc(C)sc3n2)c1,0.4,55.1*,7.4,23.3,0.8
CCOc1ccccc1C(=O)N1CCC(C(=O)c2ccc(F)cc2)CC1,.,.,20.6,.,.
CCOC(=O)CN(C(=O)CSc1nnc(CNc2ccc(C)cc2C)o1)c1ccccc1,0.5,47.0,9.7,33.0,0.7
CCOC(=O)c1oc2cccc(O)c2c1C,2.4*,-144.1,13.1,44.6,0.6
O=C(CN1C(=O)c2ccccc2C1=O)c1ccccc1,0.5,50.7*,3.9,26.0,0.7
Cc1c(Cl)cccc1NC(=O)CN1CCC(C(O)(c2ccccc2)c2ccccc2)CC1,0.3,70.4*,17.2,1.1,1
N#C/C(=C\c1ccc(F)cc1)c1n[nH]c(Cn2cncn2)n1,0.4,58.4*,7.1,48.7,0.5
O=P(c1ccccc1)(c1ccccc1)C(c1ccco1)N1CCOCC1 (configuration not stated),1,3.2,14.8,10.9,0.9
CS(=O)(=O)N(CC(=O)NCCSc1ccccn1)c1cccc2ccccc12,.,.,19.8,.,.
COc1ccc(C(=O)c2c[nH]c3ccccc23)cc1,0.6,42.4,13.9,40.7,0.6
CCOc1ccc2c(c1)-c1c(ssc1=S)C(C)(C)N2,0.3,71.6*,23.0,71.6*,0.3
CC(=O)Nc1nc(-c2cccs2)cs1,0.5,54.0*,4.8,30.6,0.7
O=c1cc2c(nn1Cc1ccc(Cl)cc1Cl)-c1ccccc1CC2,0.3,66.8*,23.2,51.4*,0.5
CCN1C(=O)C(CC(=O)Nc2ccc(OC)cc2)N(Cc2cccnc2)C1=S (configuration not stated),1,3.1,2.0,64.9*,0.4
Cc1nnc2ccc(N3CCN(c4cccc(C(F)(F)F)c4)CC3)nn12,0.8,15.5,28.5,29.0,0.7
